Among all 39,000 compounds or so, about 3,300 (8.5%) were called active. This is one part of a sample in which actives are shown more often than they occur.

This experiment relates to HepG2. In words: cytotoxicity call (relative viability < 0.9). As to conditions: 10 µM.
As for `C[C@@H]1CN([C@@H](C)CO)C(=O)c2ccccc2-c2ccccc2CO[C@@H]1CN(C)Cc1ccc(-c2ccccc2)cc1`, the cytotoxicity call is “inactive”. Turning to `C[C@H]1CN([C@@H](C)CO)C(=O)c2cccc(NS(=O)(=O)c3cccs3)c2O[C@@H]1CN(C)CC1CC1`, the cytotoxicity call is “inactive”. Regarding `O=C(NC1CC1)c1n[nH]c(=O)c2ccccc12`, the cytotoxicity call is “inactive”. In the case of `O=C([O-])C(O)C(O)C(O)C(O)C(O)CO.O=C([O-])C(O)C(O)C(O)C(O)C(O)CO.[Ca+2]` (stereo not given) it was “inactive”. For the molecule `COc1ccc(COCC23Oc4ccccc4[C@H]([C@H]2COC(=O)NCCCCCC(=O)NO)n2c(c4c(c(C(C)=O)c2=O)C(=O)N(C)C4=O)N3C)cc1`, the cytotoxicity call was “inactive”.

Turning to `O=C(C[C@H]1CC[C@@H]2[C@H](COC[C@@H](O)CN2C(=O)Nc2cccc(Cl)c2)O1)NCc1ccccc1F`, the cytotoxicity call was “active”. For `COc1cccc(-n2cc(C(=O)NO)nn2)c1`, the cytotoxicity call was “inactive”. On to `O=C(C[C@@H]1C[C@H]2c3cc(NS(=O)(=O)c4ccc(F)cc4)ccc3O[C@H]2[C@H](CO)O1)NCc1cccc(F)c1`, for which the cytotoxicity call is “inactive”. Regarding `COCC(=O)Nc1ccc2c(c1)C(=O)N(C)C[C@H](OC)[C@@H](C)CN(C(=O)Cc1ccccn1)[C@H](C)CO2`, the cytotoxicity call was “active”.

As for `C[C@H](CO)N1C[C@H](C)[C@H](CN(C)Cc2ccc(C(F)(F)F)cc2)Oc2c(NC(=O)Nc3cccc4ccccc34)cccc2C1=O`, the cytotoxicity call is “inactive”. Regarding `C[C@@H]1CN([C@H](C)CO)C(=O)Cc2cc(NS(=O)(=O)c3ccc(F)cc3)ccc2O[C@@H]1CN(C)Cc1ccc(-c2ccccc2)cc1`, the cytotoxicity call was “active”.

Take `Cc1cc(=O)n(CNC(=O)c2ccco2)cn1`: the cytotoxicity call is “inactive”.

For `C[C@@H]1CN([C@H](C)CO)C(=O)c2cc(NC(=O)CCCCCC(=O)Nc3ccccc3N)ccc2O[C@H]1CN(C)Cc1ccccc1`, the cytotoxicity call is “inactive”. For `CC(C)NC(=O)Nc1ccc2c(c1)C(=O)N([C@@H](C)CO)C[C@H](C)[C@H](CN(C)C(=O)NC1CCCCC1)O2`, the cytotoxicity call was “inactive”.

For the molecule `COc1cccc(C#Cc2ccc3c(c2)O[C@@H](CN(C)C(C)=O)[C@H](C)CN([C@H](C)CO)S3(=O)=O)c1`, the cytotoxicity call was “inactive”. Take `N#C/C(=C\c1cccs1)c1csc2ccc(Cl)cc12`: the cytotoxicity call is “inactive”.

Regarding `C[C@@H]1CN([C@@H](C)CO)C(=O)c2cc(NC(=O)NC3CCCCC3)ccc2O[C@@H](C)CCCCO[C@H]1CN(C)Cc1ccccc1`, the cytotoxicity call was “inactive”. As to `C[C@@H]1CN([C@@H](C)CO)C(=O)c2cccc(NS(C)(=O)=O)c2O[C@H]1CN(C)C(=O)Nc1ccccc1`, the cytotoxicity call is “inactive”. With `C[C@@H]1CN([C@H](C)CO)C(=O)Cc2cc(NC(=O)c3ccncc3)ccc2O[C@@H]1CN(C)Cc1ccncc1`, the cytotoxicity call is “inactive”.

Turning to `C[C@H]1CN([C@@H](C)CO)C(=O)c2cc(NC(=O)Cc3cn(C)c4ccccc34)ccc2O[C@H]1CN(C)Cc1ccc(Oc2ccccc2)cc1`, the cytotoxicity call is “inactive”. `Cc1noc(C)c1NC(=O)N(C)C[C@H]1Oc2ccc(NC(=O)Cn3cnnn3)cc2C(=O)N([C@H](C)CO)C[C@@H]1C`: the cytotoxicity call is “inactive”. For the molecule `Cn1nc(O)c(=O)[nH]c1=S`, the cytotoxicity call is “inactive”. On to `C[C@@H]1CN([C@@H](C)CO[Si](C)(C)C(C)(C)C)C(=O)c2cc(NC(=O)Nc3ccccc3)ccc2O[C@@H](C)CCCCO[C@H]1CN(C)S(=O)(=O)c1ccc(F)cc1`, for which the cytotoxicity call is “active”.

Take `Cc1noc(C)c1S(=O)(=O)N(C)C[C@@H]1OCCCC[C@@H](C)Oc2ccc(NC(=O)Nc3ccccc3)cc2C(=O)N([C@@H](C)CO)C[C@@H]1C`: the cytotoxicity call is “inactive”. On to `O=C(C[C@@H]1C[C@H]2c3cc(NC(=O)Nc4ccccc4F)ccc3O[C@H]2[C@@H](CO)O1)NCc1ccc(Oc2ccccc2)cc1`, for which the cytotoxicity call was “inactive”. With `C[C@H](CO)N1C[C@H](C)[C@H](CN(C)C(=O)Nc2ccc(C(F)(F)F)cc2)OCc2cnnn2CCCC1=O` the entry was “active”; with `NC[C@@H]1CC(=O)N(c2ccccc2)C1`, “active”; with `C[C@@H]1CN([C@@H](C)CO)S(=O)(=O)c2ccc(-c3ccncc3)cc2O[C@@H]1CN(C)C(=O)c1cccc(F)c1`, “inactive”. Consider `C[C@@H]1CN([C@H](C)CO)C(=O)Cc2cc(NS(C)(=O)=O)ccc2O[C@@H]1CN(C)C(=O)Nc1ccc(C(F)(F)F)cc1`, for which the cytotoxicity call was “inactive”. With `Cc1ccc(S(=O)(=O)Nc2ccc3c(c2)CC(=O)N([C@@H](C)CO)C[C@@H](C)[C@H](CN(C)Cc2ccc(-c4ccccc4)cc2)O3)cc1` the entry was “inactive”. Turning to `C[C@H]1CN([C@@H](C)CO)C(=O)c2cc(NS(=O)(=O)c3ccccc3)ccc2O[C@H]1CN(C)Cc1ccc(-c2ccccc2)cc1`, the cytotoxicity call is “inactive”. With `C[N+]1(C)C[C@@H](O)C[C@H]1C(=O)O` the entry was “inactive”; with `COc1ccc(S(=O)(=O)N(C)C[C@H]2OCCCC[C@H](C)Oc3ccc(NS(C)(=O)=O)cc3C(=O)N([C@H](C)CO)C[C@@H]2C)cc1`, “inactive”; with `Cc1cccc(Nc2ccccc2C(=O)O)c1C`, “inactive”.

Consider `C[C@H]1CN([C@@H](C)CO)C(=O)c2cc(NC(=O)Nc3cccc4ccccc34)ccc2O[C@H]1CN(C)Cc1ccc(C(=O)Nc2ccccc2N)cc1`, for which the cytotoxicity call was “inactive”. Consider `Clc1ccc(C(Cn2ccnc2)OCc2c(Cl)cccc2Cl)c(Cl)c1.O=[N+]([O-])O` (stereo not given), for which the cytotoxicity call is “inactive”. With `CC(C)NC(=O)N(C)C[C@H]1Oc2ccc(NS(=O)(=O)c3ccccc3)cc2C(=O)N([C@@H](C)CO)C[C@H]1C` the entry was “inactive”; with `CO[C@@H]1CN(C)C(=O)c2ccc(NC(=O)C3CCOCC3)cc2OC[C@H](C)N(Cc2cccnc2)C[C@@H]1C`, “inactive”; with `CC(=O)N[C@@H](Cc1ccccc1)C(=O)O`, “inactive”.

In the case of `Cc1cc(C2(c3cc(C)c(N)c(C)c3)CCCCC2)cc(C)c1N`, the cytotoxicity call is “active”. For the molecule `C[C@@H]1CN([C@@H](C)CO)C(=O)c2cc(NC(=O)CCCCCC(=O)Nc3ccccc3N)ccc2O[C@@H]1CN(C)S(C)(=O)=O`, the cytotoxicity call was “inactive”. In the case of `C[C@@H]1CCCCO[C@H](CN(C)Cc2ccc(C(F)(F)F)cc2)[C@H](C)CN([C@@H](C)CO)C(=O)c2cc(NC(=O)Nc3ccccc3)ccc2O1` it was “active”; in that of `COc1ccc(NC(=O)N(C)C[C@H]2OCCCC[C@H](C)Oc3ccc(NC(=O)NC(C)C)cc3C(=O)N([C@@H](C)CO)C[C@@H]2C)cc1`, “inactive”; in that of `COc1ccc(NC(=O)Nc2ccc3c(c2)C(=O)N([C@H](C)CO)C[C@@H](C)[C@H](CN(C)S(C)(=O)=O)O3)cc1`, “active”. As to `C[C@H](CO)N1C[C@H](C)[C@@H](CN(C)C(=O)Nc2ccc3c(c2)OCO3)OCc2ccccc2-c2c(n(C)c3ccccc23)C1=O`, the cytotoxicity call was “inactive”. In the case of `C[C@@H]1CN([C@@H](C)CO)C(=O)CCCn2nncc2CO[C@@H]1CN(C)Cc1cccc2c1OCCCO2` it was “inactive”; in that of `C=CCC[C@H](Cc1ccc(F)cc1)C(=O)OC[C@H](Cc1c[nH]c2ccccc12)NC(=O)[C@H](CC=C)CC(=O)N[C@@H](CO)Cc1ccccc1`, “inactive”; in that of `C[C@@H]1CN([C@H](C)CO)C(=O)c2cccc(NC(=O)C3CCCCC3)c2O[C@H]1CN(C)C(=O)Nc1cccc2ccccc12`, “inactive”. As for `COCC#Cc1cnc2c(c1)C(=O)N([C@@H](C)CO)C[C@@H](C)[C@H](CN(C)C(=O)Nc1cc(F)ccc1F)O2`, the cytotoxicity call was “inactive”.

`C[C@@H]1CCCCO[C@@H](CN(C)C(=O)C2CCCCC2)[C@@H](C)CN([C@H](C)CO)C(=O)c2cc(NS(=O)(=O)c3cccs3)ccc2O1`: the cytotoxicity call is “active”. With `COc1cc(CN2CCC(C(=O)N[C@@H](c3ccc(-c4ccccc4)cc3)c3cnccn3)CC2)cc(OC)c1` the entry was “active”. As for `COc1ccc(NC(=O)Nc2ccc3c(c2)C(=O)N([C@@H](C)CO)C[C@@H](C)[C@@H](CN(C)C(=O)Nc2ccc(C(F)(F)F)cc2)OCCCC[C@@H](C)O3)cc1`, the cytotoxicity call is “inactive”. For `C[C@@H]1CN([C@H](C)CO)C(=O)c2cc(NC(=O)Nc3ccccc3)ccc2O[C@@H](C)CCCCO[C@H]1CN(C)Cc1ccc(C(F)(F)F)cc1`, the cytotoxicity call is “active”. With `Cc1ccc(S(=O)(=O)Nc2ccc3c(c2)C(=O)N([C@@H](C)CO)C[C@@H](C)[C@H](CN(C)S(=O)(=O)c2cn(C)cn2)O3)cc1` the entry was “inactive”. As to `C[C@@H]1CN([C@H](C)CO)S(=O)(=O)c2ccc(C#Cc3ccc(F)cc3)cc2O[C@H]1CN(C)S(=O)(=O)c1ccc(F)cc1`, the cytotoxicity call was “inactive”.

With `C[C@@H]1CN([C@H](C)CO)C(=O)c2cc(NS(=O)(=O)c3cccs3)ccc2O[C@@H](C)CCCCO[C@@H]1CN(C)C(=O)NC1CCCCC1`, the cytotoxicity call was “active”. Take `C[C@@H]1CCCCO[C@@H](CN(C)Cc2ccc(C(=O)O)cc2)[C@H](C)CN([C@@H](C)CO)C(=O)c2cc(NS(=O)(=O)c3ccc(F)cc3)ccc2O1`: the cytotoxicity call was “inactive”. Turning to `Cc1ccc(S(=O)(=O)N(C)C[C@@H]2Oc3ccc(NC(=O)Nc4ccc(C(F)(F)F)cc4)cc3C(=O)N([C@@H](C)CO)C[C@H]2C)cc1`, the cytotoxicity call is “active”. With `COc1ccc([C@@H]2CC=CC[C@H](C)Oc3ccccc3C(=O)N(C)[C@H](Cc3ccccc3)C(=O)N2)c(OC)c1` the entry was “inactive”.

Consider `C[C@H]1CCCCO[C@@H](CN(C)C)[C@@H](C)CN([C@@H](C)CO)C(=O)c2cc(NC(=O)CCCN(C)C)ccc2O1`, for which the cytotoxicity call is “inactive”.

For the molecule `C[C@@H]1CN([C@@H](C)CO)C(=O)c2cc(NC(=O)C3CCCCC3)ccc2O[C@@H](C)CCCCO[C@@H]1CN(C)C(=O)Nc1ccc(C(F)(F)F)cc1`, the cytotoxicity call was “inactive”. With `Cc1noc(C)c1NC(=O)Nc1cccc2c1O[C@H](CN(C)C(=O)Nc1ccc(C(F)(F)F)cc1)[C@@H](C)CN([C@@H](C)CO)C2=O`, the cytotoxicity call is “inactive”. `O=C(Nc1ccc([N+](=O)[O-])cc1Cl)c1cc(Cl)ccc1O`: the cytotoxicity call is “active”. In the case of `OCCCn1cnnc1` it was “inactive”; in that of `COc1ccc(S(=O)(=O)Nc2ccc3c(c2)C(=O)N([C@@H](C)CO)C[C@@H](C)[C@H](CN(C)Cc2ccc(-c4ccccc4)cc2)O3)cc1`, “inactive”; in that of `C[C@@H]1CN([C@@H](C)CO)C(=O)Cc2cc(NC(=O)CCN3CCOCC3)ccc2O[C@@H]1CN(C)S(=O)(=O)c1ccccc1`, “inactive”. On to `C[C@@H](C(=O)N(C)C[C@H]1OCc2ccccc2-c2c(n(C)c3ccccc23)C(=O)N([C@@H](C)CO)C[C@@H]1C)c1ccccc1`, for which the cytotoxicity call was “inactive”.

`Cc1cccc(C)c1Nc1nc2c(C)cc(C)c(C)c2s1`: the cytotoxicity call is “inactive”. On to `C[C@@H]1CN([C@@H](C)CO)C(=O)c2cccc(NC(=O)c3ccc(-c4nccs4)cc3)c2O[C@H]1CN(C)C(=O)Nc1ccc2c(c1)OCO2`, for which the cytotoxicity call was “inactive”.

With `Cc1ccc(NC(=O)c2ccc(CN3CC[C@H](N(C)C)C3)c(C(F)(F)F)c2)cc1Nc1nccc(-c2cncnc2)n1`, the cytotoxicity call was “active”. On to `Cc1noc(C)c1S(=O)(=O)N(C)C[C@@H]1Oc2ccc(NS(=O)(=O)c3ccccc3)cc2C(=O)N([C@@H](C)CO)C[C@@H]1C`, for which the cytotoxicity call was “inactive”. With `CC1C(=O)OC2C1CCC1(C)CCC(=O)C(C)C21` (stereo not given) the entry was “inactive”; with `C[C@@H]1CCCCO[C@@H](CN(C)C(=O)C2CCCCC2)[C@@H](C)CN([C@@H](C)CO)C(=O)c2cc(NS(=O)(=O)c3ccc(Cl)cc3)ccc2O1`, “inactive”; with `C[C@@H]1CCCCO[C@H](CN(C)Cc2ccc3c(c2)OCO3)[C@H](C)CN([C@H](C)CO)C(=O)c2cc(NS(=O)(=O)c3ccc(F)cc3)ccc2O1`, “inactive”. On to `Cc1cc(C(=O)Nc2cccc3c2O[C@@H](CN(C)Cc2ccncc2)[C@H](C)CN([C@H](C)CO)C3=O)n(C)n1`, for which the cytotoxicity call was “inactive”.

For the origin of these results see the antibiotic and cytotoxicity screens of Wong et al. (2023).
